Several values for one entry are separate records, joined by “and”; a condition that tells them apart may be missing. Equal values may be shown once. Activity calls are given as the source filed them.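 How the source made its calls, unless noted: active means compounds whose cell count with miR-34 switched on is under 0.7 times the count with it off; inactive means the rest.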
What was measured:
[1] = stimulators of nuclear beta-catenin in C2C12, primary screen, imaging, WNT3A-conditioned medium, mouse C2C12, NPC library (AID 1117326; in the data active means nuclear beta-catenin stimulation mostly above about 4.2%, no sharp cut-off; inactive means mostly below about 10%); settings: stronger effect = higher value
[2] = stimulators of insulin release from INS-1E, primary screen, cell-based, 5 mM glucose, NPC library (AID 1117329;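 active means compound raises insulin release from rat beta cells at 5 mM glucose, no numeric limit stated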); settings: rat INS-1E insulin secretion, at 10 µM, stronger effect = higher value
[3] = growth inhibition of GSK3B-pretreated HCT116 cells – cell-based, CellTiter-Glo, 0.2 to 20 µM (AID 1117336;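 active means compounds lowering colon cancer cell viability after pretreatment blocking the GSK3B kinase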); settings: HCT116 viability after GSK3B inhibitor, at 20 µM, stronger effect = higher value
[4] = inhibition of endothelial tube formation, primary screen, imaging, VEGF stimulated, CD31 staining, tube area, NPC library (AID 1117340;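 active means compound that reduces growth-factor-driven endothelial tube area in a mixed cell culture, no cutoff stated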); settings: VEGF-stimulated ADSC/ECFC co-culture, at 10 µM, stronger effect = higher value
[5] = glucagon-like peptide 1 release enhancers, primary assay, NCI-H716 cell line, NPC library (AID 1117341;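 active means compound raises GLP1 secretion from the human gut endocrine cells, with no numeric limit stated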); settings: NCI-H716 cells, at 10 µM, stronger effect = higher value
[6] = HCT116 colon cancer cell growth inhibition, primary screen, CellTiter-Glo luminescence, NPC library (AID 1117342;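 active means compounds that lower survival of HCT116 colon cancer cells in the luminescence readout, no numeric limit stated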); settings: at 20 µM (top of the series)
[7] = CellTiter-Glo luminescent readout of SW480 viability loss, NPC library primary (AID 1117343;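 active means compounds that lower viability of the colon cancer cells in the luminescence readout, with no numeric limit stated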); settings: CellTiter-Glo luminescence; at 20 µM (top of the series) unless noted
[8] = decreased DLD-1 cellular survival, CellTiter-Glo luminescent readout, NPC compound collection, primary HTS (AID 1117346;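 active means compounds that lower survival of DLD-1 colon cancer cells in the luminescence readout, no cutoff given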); settings: DLD-1 viability, CellTiter-Glo luminescence; at 20 µM (top of the series)
[9] = differential killing of epithelial or mesenchymal cells, primary screen, imaging, PC-3E GFP, TEM4-18 mCherry, co-culture (AID 1345086;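 active means compounds killing one labelled cell type while sparing the other, by normalised counts and ratio limits, not self-fluorescent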;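 on all read-outs here: cells exposed to compound for 72 h before imaging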;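 on red/green cell ratio (normalised): normalised mesenchymal count divided by normalised epithelial count so high means epithelial killing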); settings: imaging cell counts, at 1 µM; for red/green cell ratio (normalised): actives lie on both sides, counts scaled to control wells, 1 = unselective
[10] = sensitizers of A549 cells to miR-34 induction, primary screen, imaging, A549 dox-inducible miR-34, nuclei and caspase counts (AID 1347080); settings: A549 miR-34 inducible, Hoechst nuclei count, 48 h
[11] = hESC survival regulators, cell-based (AID 493140; call rule not given here;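 further: cells exposed to compounds for four days before counting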); settings: human embryonic stem cell survival screen; stronger effect = higher value
[12] = liver-stage malaria parasite growth inhibition, primary screen, cell-based, HepG2, luciferase luminescence, HepG2 viability (AID 624349; in the data active means parasite load remaining mostly below about 12%, no sharp cut-off; inactive means mostly above about 10%;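 further: 100% = mean of DMSO negative control wells on the same plate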); settings: P. berghei liver stage in HepG2, luciferase luminescence, concentration not given here; parasite load remaining: stronger effect = lower value; viability: measured here: HepG2 viability without parasites
[13] = survival rescue of mitochondrial mutant cells in low glucose, primary screen, MELAS cybrids, Rieske KO mouse fibroblasts, CellTiter-Glo (AID 1508586;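 active means mean z-score across replicates of 1.96 or higher in either the MELAS or the Rieske mutant cell line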;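 further: z relative to plate mean and SD of compound and empty wells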)
[14] = target: NAD(+) hydrolase SARM1 (Homo sapiens) (UniProt Q6SZW1); assay: SARM1 TIR NADase inhibitors, cell lysate, NAD-Glo luminescence (AID 1508614;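 active means compound whose remaining NAD level is above about 45 nM, limit read from the data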); settings: SAM-TIR HEK293T lysate NADase, at 1 µM, stronger effect = higher value
Chain of NAD(+) hydrolase SARM1 (Homo sapiens) (Q6SZW1 whole entry, looked up): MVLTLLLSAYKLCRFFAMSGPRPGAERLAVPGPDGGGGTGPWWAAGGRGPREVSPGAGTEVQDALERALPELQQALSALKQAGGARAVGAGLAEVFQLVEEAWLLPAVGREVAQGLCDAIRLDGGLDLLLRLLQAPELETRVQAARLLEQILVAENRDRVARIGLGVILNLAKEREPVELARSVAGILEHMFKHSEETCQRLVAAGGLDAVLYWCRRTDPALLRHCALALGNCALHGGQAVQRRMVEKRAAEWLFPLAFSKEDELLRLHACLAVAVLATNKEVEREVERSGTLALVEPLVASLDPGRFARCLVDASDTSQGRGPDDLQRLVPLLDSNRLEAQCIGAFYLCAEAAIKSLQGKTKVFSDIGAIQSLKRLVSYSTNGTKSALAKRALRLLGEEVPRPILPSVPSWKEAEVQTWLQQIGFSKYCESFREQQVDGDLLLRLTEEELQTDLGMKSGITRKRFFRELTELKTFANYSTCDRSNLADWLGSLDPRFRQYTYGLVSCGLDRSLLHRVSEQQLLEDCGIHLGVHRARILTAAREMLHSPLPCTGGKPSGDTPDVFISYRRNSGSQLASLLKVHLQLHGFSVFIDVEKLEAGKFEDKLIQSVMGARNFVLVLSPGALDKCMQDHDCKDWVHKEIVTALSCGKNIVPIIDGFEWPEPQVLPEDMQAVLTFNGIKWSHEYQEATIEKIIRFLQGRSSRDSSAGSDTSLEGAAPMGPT

[15] = measured here: epithelial PC-3E GFP cell survival
[16] = measured here: mesenchymal TEM4-18 mCherry cell survival
[17] = stronger effect = lower value, cell number ratio, induced over uninduced
[18] = measured here: relative caspase fold change +Dox/-Dox
[19] = measured here: total cells with miR-34 induction, stronger effect = lower value
[20] = measured here: total cells without miR-34 induction

CC(O)CN(CCN(CC(C)O)CC(C)O)CC(C)O (stereo not drawn)
nuclear beta-catenin stimulation ([1]; at 10 µM): 2% (inactive) | nuclear beta-catenin stimulation ([1]; stimulation, at 2 µM): 2.5% | insulin secretion stimulation [2]: 0.5% (inactive) | viability decrease [3]: -38.9% (inactive) | tube area decrease [4]: 5.2% (inactive) | GLP1 secretion stimulation [5]: -4.1% (inactive) | inhibition of viability [6]: 3.07% (inactive) | viability decrease (inhibition) [7]: 18.9% (inactive) | viability decrease (inhibition) [8]: -3.8% (inactive) | red/green cell ratio (normalised) [9]: 1.23 (inactive) | normalised cell number [9, 15]: 0.98 | normalised cell number [9, 16]: 1.2 | fold change [10, 17]: 1.01 (inactive) | fold change [10, 18]: 0.821 | cell count [10, 19]: 9510 | cell count [10, 20]: 9380

C#CCN(C)CCCOc1ccc(Cl)cc1Cl
survival [11]: 8.67 (inactive) | parasite load remaining [12]: 88.7% (inactive) and 89.7% (inactive) | viability [12]: 100% and 71.8% | nuclear beta-catenin stimulation ([1]; at 10 µM): 0.3% (inactive) | nuclear beta-catenin stimulation ([1]; stimulation, at 2 µM): -0.5% | insulin secretion stimulation [2]: -2.3% (inactive) | viability decrease [3]: -91.8% (inactive) | tube area decrease [4]: 22.3% (inactive) | GLP1 secretion stimulation [5]: -0.5% (inactive) | inhibition of viability [6]: 2.63% (inactive) | viability decrease (inhibition) [7]: 48.3% (inactive) | viability decrease (inhibition) [8]: 13.7% (inactive) | red/green cell ratio (normalised) [9]: 1 (inactive) | normalised cell number [9, 15]: 1.14 | normalised cell number [9, 16]: 1.14 | fold change [10, 17]: 1.02 (inactive) and 0.917 (inactive) and 0.833 (inactive) | fold change [10, 18]: 0.924 and 0.754 and 1.44 | cell count [10, 19]: 9600 and 8700 and 8160 | cell count [10, 20]: 9370 and 9480 and 9800 | z-score ([13]; MELAS cybrid survival, CellTiter-Glo 48 h, stronger effect = higher value): 0.667 (inactive) | z-score ([13]; Rieske KO mouse fibroblast survival, CellTiter-Glo 72 h): 0.294 | remaining NAD [14]: 10 nM (inactive)
